# From ChEMBL document CHEMBL1157539, “Thousands of chemical starting points for antimalarial lead identification” (Nature, 2010)
# “And” between values parts separate entries of the source, which are not always exact repeats. Equal values may be shown once.
# Test system: HepG2
# Assay: GSK_TCMDC: Percent inhibition of human HepG2 cell line. Test compounds present at 10uM.
# Assay type: functional
row,Structure (SMILES),Inhibition
1,Cl.N=C(N)Nc1ccc(OCCCCCOc2ccc(NC(=N)N)c(Cl)c2)cc1Cl,18%
2,CCOc1cc(C)ccc1N1CCN(CCN2CCC(NC(=O)c3ccc(-c4ccc(C#N)cc4)cc3)CC2)CC1,9%
3,O=C(/C=C/c1ccc(C(F)(F)F)cc1)NCCCCCN1CCN(C(=O)Nc2ccc(Cl)cc2)CC1,37%
4,Cc1ccc(CNC(=O)c2cnc(N3CCN(c4ccncc4)CC3)c(Cl)c2)cc1.O=C(O)C(F)(F)F,27%
5,CNC(=O)NC1CCN(Cc2c(-c3cccs3)nc3ccccc3c2C(=O)N[C@@H](C)C2CCCCC2)CC1,5%
6,CN(C)CCNC(=O)N1CCCN(c2ncnc3cc(-c4ccccc4)sc23)CC1.O=C(O)C(F)(F)F,5%
7,CC(=O)O.Nc1nc(N)c2cc3ccc(OCc4ccccc4)cc3nc2n1,78%
8,Cc1cccc2nc(-c3cccc(-c4ccc(CNCc5ccccc5)cc4)c3)[nH]c12.O=C(O)C(F)(F)F,33%
9,Cl.N=C(N)Nc1ccc(OCCCCCOc2ccc(NC(=N)N)cc2)cc1,12%
10,Cl.O=C(Nc1ccc(C(=O)OCC2CCCN3CCCCC23)cc1)c1ccc([N+](=O)[O-])cc1 (stereo not given),5%
11,CN1CCC=C(C(=O)NCC(C)(C)c2nc(-c3ccc(Cl)c(O)c3)c(-c3ccncc3)[nH]2)C1.Cl,39%
12,O=C(Nc1ccc(I)cc1)Nc1ccc(Cn2ncc(N3CCCNCC3)c(Cl)c2=O)cc1.O=C(O)C(F)(F)F,35%
13,COc1ccc(S(=O)(=O)NC2CCN(CCNC(=O)Nc3cc(C)nc4ccccc34)C2)cc1 (stereo not given),0%
14,CC(=O)Nc1ccc([N+](=O)[O-])c2c(Br)cccc12,0%
15,Clc1nc(Cl)c2c(ccn2Cc2ccccc2)n1,0%
16,COc1ccc(NC(=O)Nc2ccc(C)c(-c3ccc(C(=O)NCCN4CCCC4)cc3)c2)cc1,18%
17,Cl.O=C(NCCCCN1CCC(c2ccc3c(c2OCCO)CCCC3)CC1)c1ccc2oc(-c3ccc(C(F)(F)F)cc3)cc2c1,54%
18,CCN(CCCN1CCCCC1)c1cc(C)nc(Nc2ccc(Cl)cc2C)n1.O=C(O)C(F)(F)F,44%
19,COc1ccc2nc3cc(Cl)ccc3c(N)c2c1.Cl,100%
20,O=C(c1cc(-c2cccs2)n[nH]1)N1CCN(S(=O)(=O)c2ccc(Cl)s2)CC1,20%

row,Structure (SMILES),Inhibition
1,COc1ccc(CNCC2CCC(CNCCc3ccccc3)CC2)cc1Cl (stereo not given),23%
2,CN(C)CCn1c(N)c(-c2nc3ccccc3s2)c2nc(C#N)c(C#N)nc21,4%
3,Clc1ccc2c(NCCc3ccccn3)ccnc2c1,13%
4,CC1CCCCN1Cc1cccc(-c2c[nH]c3nc(NC4CCCC4)ncc23)c1.O=C(O)C(F)(F)F (stereo not given),0%
5,Cc1ccccc1C1CCN(C2CCC(NC(=O)C3=Cc4ccccc4OC3)CC2)CC1 (stereo not given),26%
6,CCOC(=O)NCCSC(C)(C)[C@H](NC(=O)[C@H](Cc1cc2ccccc2s1)[C@H](CC)N(O)C=O)C(=O)Nc1nccs1,11%
7,O=C(N[C@H]1CCN(Cc2ccc(OCCN3CCNCC3)c(Cl)c2)C1)c1ccc(Cl)c(Cl)c1.O=C(O)C(F)(F)F,50%
8,Cc1nc(C(C)Nc2nncc(-c3ccc(Cl)cc3)n2)cs1 (stereo not given),0%
9,O=C(O)C(F)(F)F.c1cc(CNCCN2CCNCC2)cc(-c2cccc(-c3nc4ccccc4[nH]3)c2)c1,11%
10,COc1cc(-n2cnc3cc(-c4ccc(Cl)cc4)sc3c2=O)ccc1OCCN1CCC(c2cccc(NC(C)=O)c2)CC1.O=C(O)/C=C\C(=O)O,61%
11,c1csc(-c2nc(N3CCCC3)ncc2-c2ccsc2)n1,1%
12,CCOc1ccc(-c2noc(-c3c[nH]c4ccccc4c3=O)n2)cc1,0%
13,O=C(CSc1nc(-c2ccccc2Cl)ns1)Nc1ccc2c(c1)OCO2,0%
14,CCC(C(=O)Nc1ccccc1)n1nc(-c2ccc(C)c(S(=O)(=O)N3CCCCC3)c2)ccc1=O (stereo not given),0%
15,CCC(CC(NCCCCNC(=O)c1ccc(NC(=O)c2ccc(Cl)cc2)cc1)c1ccccc1)c1ccccc1OC (stereo not given),23% and 10%
16,COc1ccc(CN2CCCN(Cc3ccc(C(=O)Nc4ccc(Cl)cc4)cc3)CC2)cc1.O=C(O)C(F)(F)F,46%
17,O=C(Nc1ccc(-c2cccc(-c3nc4cc(F)ccc4[nH]3)c2)cc1)Nc1ccc(Cl)c(Cl)c1,68%
18,CN(C)CCCOc1ccc(CN2CC[C@H](NC(=O)c3ccc(Cl)c(Cl)c3)C2)c2ccccc12.O=C(O)C(F)(F)F,81%
19,CCCCC(CC)CN1C(=O)C(c2ccccc2)(c2ccccc2)N=C1N.O=CO (stereo not given),32%
20,CCCCc1ccccc1NS(=O)(=O)c1ccc(OC)c(N2CCNCC2)c1.Cl,6%
